Results reported in PubChem BioAssay (NCI).
This is part of a sample that, as a whole, favours compounds with a hit. Of some 83,000 tested, about 20% had one in any assay.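 Each cell line was grown in a 96-well plate and treated with one concentration of compound for 48 hours. Values below 10 were considered active.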 Calls of active or inactive are those of the source.

Key:
Test in all cases: NCI-60 one-dose screen, 48 h (100 = growth as untreated, 0 = no growth, -100 = all killed)
Details in all cases: 10 µM unless noted
[1] = test system: HCT-15 colon
[2] = test system: HT29 colon
[3] = test system: SNB-75 CNS
[4] = test system: U251 CNS
[5] = test system: PC-3 prostate
[6] = test system: SK-MEL-5 melanoma
[7] = test system: LOX IMVI melanoma
[8] = test system: SK-MEL-28 melanoma
[9] = test system: SK-MEL-2 melanoma
[10] = test system: EKVX NSCLC
[11] = test system: SN12C renal
[12] = test system: UO-31 renal
[13] = test system: TK-10 renal
[14] = test system: ACHN renal
[15] = test system: CAKI-1 renal
[16] = test system: A498 renal
[17] = test system: CCRF-CEM leukemia
[18] = test system: MOLT-4 leukemia
[19] = test system: UACC-62 melanoma
[20] = test system: SNB-19 CNS

Measured: growth

CN(C)c1ccc(C(=O)c2ccc(N(C)C)c(N)c2)cc1N
active: [2] 9.95% | [3] -11.3% | [6] 3.25%
inactive: [1] 26% | [4] 34.4% | [5] 49.3% | [7] 53.9% | [8] 61.9% | [9] 61.6% | [10] 50.9% | [11] 49.7% | [12] 64.9% | [13] 67.3% | [14] 50.5% | [15] 41% | [16] 25% | [17] 36.4% | [18] 24.4%

CCOC(=O)c1ccc2c(c1)[n+](=O)c(C(=O)C1CCCS1)c(C(F)(F)F)n2[O-] (stereo not drawn)
active: [1] -72% | [2] -82.4% | [3] -100% | [4] -100% | [5] -75.4% | [6] -96.9% | [19] -80.4% | [8] -93.6% | [9] -87.3% | [10] -77% | [11] -47.3% | [12] -92.4% | [13] -96.5% | [14] -86.9% | [15] -85.4% | [17] -44% | [18] -67.3%

CC(=O)O[C@H]1CC[C@@]2(C)[C@@H](CC[C@@H]3[C@@H]2CC(=O)[C@@]2(C)[C@H]3C[C@@H](C3CCCC3=O)[C@@H]2C(C)=O)C1 (stereo partly drawn)
inactive: [1] 106% | [3] 97.4% | [4] 102% | [5] 93.1% | [19] 91.6% | [8] 113% | [9] 111% | [10] 116% | [11] 84.4% | [12] 88.3% | [13] 106% | [14] 107% | [15] 114% | [16] 97.1% | [17] 92.9% | [18] 86.1%

Nc1c(C(=O)Nc2c(Cl)cccc2Cl)sc2nc3c(cc12)C(=O)CCC3
inactive: [1] 35.5% | [3] 14.1% | [20] 39.6% | [4] 26.4% | [5] 39.9% | [6] 10.4% | [7] 44.4% | [9] 27.3% | [10] 76% | [11] 47.6% | [12] 48.3% | [13] 59.5% | [14] 50.9% | [15] 41.5% | [17] 54.8% | [18] 65.3%
active: [16] 2.03%

C=CC(=O)N[C@H](Cc1ccc(-c2cc(Cl)cc(Cl)c2)cc1)[C@H](O)[C@@H](O)C(=O)O
inactive: [1] 96% | [3] 87% | [20] 99.5% | [4] 80.2% | [5] 63.9% | [6] 91.6% | [7] 95.6% | [8] 106% | [9] 90% | [10] 90% | [11] 98.5% | [12] 86.8% | [13] 81.7% | [14] 101% | [15] 84% | [16] 80.6% | [17] 80.2% | [18] 102%

O=C1/C(=C\C(Cl)=C/c2ccc([N+](=O)[O-])cc2)SC(=S)N1CCc1ccc(O)cc1
active: [1] -49.9% | [3] -27.7% | [20] -59.7% | [4] -88% | [5] -14.8% | [6] -78.9% | [19] -30.8% | [8] -61.2% | [9] 0.0993% | [10] -43% | [11] -9.23% | [12] -91.4% | [13] -32.7% | [14] -89.4% | [15] -70.5% | [16] -27.5% | [17] 8.16% | [18] 7.65%

C/C(=C(/c1ccccc1)c1ccc(N2C(=O)c3cccc4c(NCc5ccccc5)ccc(c34)C2=O)cc1)c1ccccc1
inactive: [1] 103% | [3] 94.6% | [20] 96.8% | [4] 99.5% | [5] 82.1% | [6] 99.3% | [19] 80.3% | [8] 107% | [9] 107% | [10] 75.3% | [11] 92% | [12] 68.8% | [13] 145% | [14] 94.8% | [15] 84.5% | [16] 107% | [17] 89.1% | [18] 88.9%

c1ccc2[nH]c(-c3cc(-c4ccc5c(c4)OCO5)n[nH]3)nc2c1
inactive: [1] 56.7% | [3] 33.8% | [20] 68.3% | [4] 36.6% | [5] 50.4% | [6] 13.2% | [19] 49.7% | [8] 71.3% | [9] 41% | [11] 62.9% | [12] 66.7% | [13] 86% | [14] 45.6% | [15] 55.1% | [16] 71.8%

COc1cc2ncnc(Nc3ccc(Oc4ccnc(C)c4)c(C)c3)c2cc1NC(=O)CC1CCSS1 (stereo not drawn)
inactive: [11] 21.3% | [14] 10.5% | [16] 66.8%
active: [1] -72.4% | [3] -3.3% | [4] -13.4% | [5] -50.3% | [7] -87.8% | [8] -66% | [9] -57.7% | [10] -1.66% | [12] -23.7% | [13] -68.6% | [15] 3.34% | [17] -30.8% | [18] -56.8%

CCC(CC)C(=O)OC(C)COc1ccc(C(C)(C)C)cc1 (stereo not drawn)
inactive: [1] 109% | [3] 94.8% | [20] 103% | [4] 90.1% | [5] 73.2% | [6] 98.7% | [7] 106% | [8] 101% | [9] 101% | [10] 105% | [11] 99.4% | [12] 97.3% | [13] 97% | [14] 102% | [15] 98.8% | [16] 87.8% | [17] 93% | [18] 82.7%

O=C1c2ccccc2NC(c2cn(-c3ccccc3)nc2-c2cccs2)N1Cc1ccccc1 (stereo not drawn)
inactive: [1] 77.7% | [3] 87.7% | [20] 95.4% | [4] 86.9% | [5] 64.8% | [6] 80.9% | [7] 62.1% | [8] 97.3% | [9] 74% | [10] 72.1% | [11] 90.8% | [12] 57.5% | [13] 91.1% | [14] 86.2% | [16] 84% | [17] 95.6% | [18] 55.1%
